Screening results as filed in PubChem BioAssay.
A selection: hits, their analogues and other compounds. The true share with any hit is near 18%.
DT40 TDP1 no CPT – qHTS for Inhibitors of human tyrosyl-DNA phosphodiesterase 1 (TDP1): qHTS in cells in absence of CPT | DT40 Tdp1-/- hTDP1 cells, no CPT, ATP luminescence, 48 h | Potency, µM (titrated, usually from 46.2 µM), for the others: at the top dose activity change, negative = growth inhibition, most hits filed as inhibitors | actives 15% (n = 420,000); also: potency is read from the fitted curve at half-maximal effect; nearly all actives have a fitted effect of over 55% in size
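No-CPT arm: Tdp1-/-;hTDP1 DT40 cells (400/well) plus compounds, incubated ≥48 hr at 37 °C. Readout CellTiter-Glo luminescence.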
Six1-Eya2 blk – inhibitors of human Six1/Eya2 interaction; Q15475+O00167; AlphaScreen GST-Six1/His-Eya2 binding, biochemical; hits give low values; activity change, % (concentration not given with the values); actives 0.56% (n = 360,000); AID 651725; in the data active = activity change below about -65%; inconclusive = mostly about -30% to -63%
Target sequence (O00167 whole entry, looked up): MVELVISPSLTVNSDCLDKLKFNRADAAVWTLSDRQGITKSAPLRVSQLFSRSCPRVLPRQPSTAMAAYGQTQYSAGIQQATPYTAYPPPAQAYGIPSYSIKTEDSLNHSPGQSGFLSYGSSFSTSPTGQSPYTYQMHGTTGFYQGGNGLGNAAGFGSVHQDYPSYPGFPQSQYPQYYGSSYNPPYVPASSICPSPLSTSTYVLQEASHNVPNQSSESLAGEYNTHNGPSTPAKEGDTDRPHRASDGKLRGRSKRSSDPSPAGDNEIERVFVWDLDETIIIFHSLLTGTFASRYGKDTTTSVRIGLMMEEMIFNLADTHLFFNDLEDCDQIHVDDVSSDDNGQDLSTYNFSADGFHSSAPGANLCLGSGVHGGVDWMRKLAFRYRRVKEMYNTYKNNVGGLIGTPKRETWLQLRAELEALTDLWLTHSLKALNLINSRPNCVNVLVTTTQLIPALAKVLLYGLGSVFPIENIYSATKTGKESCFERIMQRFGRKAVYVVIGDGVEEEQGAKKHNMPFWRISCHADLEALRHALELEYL
Target sequence (Q15475 whole entry, looked up): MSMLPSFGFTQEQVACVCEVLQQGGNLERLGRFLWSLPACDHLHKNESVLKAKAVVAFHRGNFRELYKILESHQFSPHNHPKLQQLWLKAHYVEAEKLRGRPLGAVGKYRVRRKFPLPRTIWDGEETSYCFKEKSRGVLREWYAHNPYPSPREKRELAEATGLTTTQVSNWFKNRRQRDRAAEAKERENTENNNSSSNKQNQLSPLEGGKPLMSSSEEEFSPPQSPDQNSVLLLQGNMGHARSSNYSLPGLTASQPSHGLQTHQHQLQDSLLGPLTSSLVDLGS
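Compounds are tested against tagged Six1 and Eya2 proteins bridged by glutathione donor and nickel acceptor beads; after a one-hour incubation at 37 °C without light, AlphaScreen emission is recorded.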
IL-1B inflam inh – blocks inflammasome-driven IL-1 beta release | activity change, % at 57.5 µM | THP-1 LPS/ATP IL-1B secretion, AlphaLISA, 16 h; hits give low values | actives 4.7% (n = 360,000); in the data active = activity change below about -50%; inconclusive = mostly about -30% to -49%
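THP-1 cells pretreated 1 hr with compounds (up to 57.5 uM final), then stimulated with LPS (250 ng/mL final) plus ATP (1.25 mM final); secreted IL-1B measured by AlphaLISA after 16 hr, decreased signal indicating inhibition.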
TDP1 cell CPT – growth inhibition of DT40 Tdp1-/-;hTDP1 cells with camptothecin (screen for TDP1 inhibitors); chicken DT40 Tdp1-/-;hTDP1 cells + 20 nM CPT, ATP luminescence, 48 h; Potency, µM (top dose mostly 46.2 µM), for inactives: top-dose activity change, negative = growth inhibition, actives largely listed as inhibitors; actives 12% (n = 420,000); AID 686979; also: potency is read from the fitted curve at half-maximal effect; nearly all actives have a fitted effect of over 55% in size
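Cell growth measured by CellTiter-Glo luminescence after a minimum 48 h, 37 C compound exposure with 20 nM CPT in Tdp1-knockout DT40 cells stably expressing hTDP1, seeded 400/well; qHTS titration format.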
TDP1 inh – inhibitors of human tyrosyl-DNA phosphodiesterase TDP1. Q9NUW8. recombinant TDP1, AlphaScreen DNA substrate cleavage. Potency, µM (titrated, usually from 130 µM), for inactives: at the highest dose activity change, negative = inhibition, actives largely listed as inhibitors. actives 0.28% (n = 350,000). AID 485290; also: potency is read from the fitted curve at half-maximal effect; nearly all actives have a fitted effect of over 40% in size
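Here, a 5' biotin and 3' phosphotyrosine-FITC DNA oligonucleotide reports Tdp1 activity: intact substrate bridges AlphaScreen beads, while cleavage leaves a 3' phosphate and drops signal. All incubations at room temperature.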
CtBP-E1A inh – CtBP/E1A binding inhibition | activity change, % (no concentration beside the values) | actives 0.49% (n = 340,000) | AID 651724 | AlphaScreen GST-E1A/His-CtBP binding, 1536-well; hits give low values; in the data active = activity change below about -65%; inconclusive = mostly about -30% to -63%
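Steps: dispense buffer (Tris pH 8.0, NaCl 300 mM, TCEP 1 mM, BSA, Tween 20); add 5X protein mix (GST-E1A, His-CtBP, 125 nM each); pin 23 nL compound; 2 h at 37 °C, dark; add 5X beads (50 ug/mL); 1 h; read.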
Active calls of the source: *; ? = inconclusive; . = no result shown; [ ] = remark or other dose. Unless noted, calls follow the shape of the dose curve; as a rule, active = well fitted curve in the direction sought with a large enough effect; inconclusive = small, poorly fitted or top-dose-only effect, or another doubt; inactive = no such curve, though single readings can be large; an effect the other way counts as inactive or inconclusive. % is scaled to controls: 0 for no effect and ±100 for the full control effect.

SMILES	DT40 TDP1 no CPT	Six1-Eya2 blk	IL-1B inflam inh	TDP1 cell CPT	TDP1 inh	CtBP-E1A inh
CN(C)C(=O)c1cccc(-c2cc(NC=O)c3ncc(-c4ccc(F)c(Cl)c4)n3c2)c1	23µM*	6	60	16µM*	.	6
Cc1cccc(NC(=O)c2oc(=O)c3ccccc3c2-c2ccccc2)c1C	12µM*	-9	-11	10µM*	-3%	23
O=C(NCCCN1CCCCCC1)[C@@H](c1ccccc1)C1CCCCC1	11µM*	.	.	11µM*	12%[56.1 µM]	.
CCC1CCCCN1C(=O)Cn1c(C(=O)OC)cc2ccsc21 (configuration not stated)	-11%	0	-13	-15%	-2%	-6
O=C(CCCl)N1c2ccccc2C=Cc2ccccc21	15µM*	14	-29	?	.	.
O=C(Nc1ccc(Br)cc1F)c1ccc2nc(CCc3ccccc3)oc2c1	12µM*	.	.	7.3µM*	1%	.
O=C(CSc1nnnn1-c1ccc(Cl)cc1)Nc1cccnc1Cl	?	2	8	23µM*	5%	2
Cc1ccc(-c2nnn(CC(=O)N(c3ccc(F)cc3)C(C(=O)NC3CCCC3)c3ccco3)n2)o1 (configuration not stated)	?	2	93	15µM*	1%	10
Cc1ccc(-c2noc(CCC(=O)NCCN3CCN(Cc4ccccc4)CC3)n2)cc1	18µM*	11	-30	?	8%	-3
COc1cccc(N=Nc2c(N)[nH]n3c(=O)c4c(nc23)CCCC4)c1	?	-71*	-12	?	7%	-16
O=C(NC1CCN(S(=O)(=O)c2ccc(F)cc2)CC1)c1ccc(F)cc1	5%	-1	-54*	-1%	4%	-4
CN(Cc1ccccc1)C(=O)c1cc2ccccc2o1	-16%	1	0	3%	4%	9
CC(C)(C)OC(=O)N1CCC[C@H]1c1nnc(SCc2ccc(Cl)cc2)o1	21µM*	2	?	?	.	8
N#CC1(NC(=O)CSc2nc3ncc(Cl)cc3[nH]2)CCCCC1	-21%	3	26	-4%	.	-5
CN1CCN(C(=O)CN2C(=O)NC(C)(c3ccc4ccccc4c3)C2=O)CC1 (configuration not stated)	-2%	5	0	-4%	-1%	-4
Cc1ccc(-c2nc3sc4c(c3c(=O)n2N)CC(C)(C)OC4)cc1	?	2	?	-17%	2%	7
COc1ccc(Cc2nc(-c3ccccc3)no2)cc1	-16%	50	37	-12%	?	60
O=C(c1n[nH]c2c1CCCC2)N1CCOc2ccc(C(O)C(c3ccccc3)c3ccccc3)cc2C1 (configuration not stated)	?	.	.	19%[9.04 µM]	.	.
CCn1c(COc2ccc(OC)cc2)nc2ccccc21	?	8	-15	-5%	0%	2
CC(Nc1nc(Nc2ccc(F)cc2)nc(SCC(N)=O)n1)c1ccccc1 (configuration not stated)	-27%	-11	-60*	13%	.	-4
Cc1ccccc1-n1c(SCC(=O)c2c(N)n(C)c(=O)n(C)c2=O)nnc1-c1cccnc1	-21%	1	1	-13%	1%	-5
O=C(CSc1cccc2cccnc12)Nc1ccccc1F	?	?	-1	?	1%	?
CC(=O)Oc1ccc(C)cc1-n1nc2ccccc2n1	-8%	15	10	-21%	-3%	-7
CC(=O)c1ccc(C(=O)N2CCc3c(cnc(C)c3CNC(=O)c3ccc4c(c3)OCO4)C2)s1	-29%	.	.	1%[9.04 µM]	.	.
COc1cc(OC)c(C=Cc2ccncn2)c(OC)c1	?	-5	-9	-6%	.	5
SMILES	DT40 TDP1 no CPT	Six1-Eya2 blk	IL-1B inflam inh	TDP1 cell CPT	TDP1 inh	CtBP-E1A inh
COc1cccc(NC(=O)c2ccc(CN3CCc4ccccc4C3)cc2)c1	?	-6	?	16µM*	.	-25
Nc1ncnc(N2CCc3ccccc32)c1[N+](=O)[O-]	7.3µM*	1	-1	5.8µM*	0%	-2
Cc1ccc(-c2nc(N)sc2CC(=O)OCC(=O)NCC2CCCO2)cc1 (configuration not stated)	7%	0	-8	2%	1%	-6
CC(=O)c1cccc(S(=O)(=O)N2CCN(c3ccccc3F)CC2)c1	?	-1	-7	?	-3%	.
Clc1ccc(-c2noc(CN(Cc3ccccn3)CC3CCCO3)n2)cc1 (configuration not stated)	16µM*	-3	5	?	0%	-7
CC1(C(=O)NCc2ccccc2)Cc2c(-c3cccc(C(F)(F)F)c3)ccnc2O1 (configuration not stated)	5.8µM*	0	68	3.7µM*	.	0
COC(=O)C1=C(C)N=C2SCCC(=O)N2C1c1cccs1 (configuration not stated)	0%	9	6	5%	-1%	3
O=Cc1cnc2ccccc2c1-c1ccccc1	23µM*	14	33	?	5%	6
CC(/C=N/Nc1nc(N2CCCCC2)nc(N2CCCCC2)n1)=C\c1ccccc1	-24%	0	1	?	-3%	8
CCC(C)NC(=O)CN1C(=O)NC2(CCOc3ccccc32)C1=O (configuration not stated)	-1%	1	27	-3%	1%	4
Cc1nc(NC(=O)C2CC2)sc1C	-7%	16	-15	11%	5%	0
NC(=O)CN1CCOCCN(CC(N)=O)CCOCC1	-5%	7	18	?	8%	8
CC(=O)c1cccc(NC(=O)c2ccc3c(c2)CCN3S(=O)(=O)c2ccccc2)c1	21µM*	2	7	15µM*	0%	.
